Assay outcomes from PubChem BioAssay.
TRAIL sens C8 – viability loss with TRAIL in NB7+C8 cells, primary screen, TRAIL sensitizer project, cell-based, ATPlite luminescence. AID 624354, 2012. 360,000 compounds, 1% hits. inhibition (viability loss, TRAIL sensitization), % at 10 µM;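 active means compounds causing at least 50% loss of cell viability in the single-dose screen, relative to plate controls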
PPC-1+TRAIL kill – compounds killing PPC-1 cancer cells with TRAIL present, primary screen, TRAIL potentiator project, ATPLite luminescence, uHTS; PPC-1 cells + TRAIL, ATPLite viability luminescence; cell killing (% activity), % at 4 µM or 5 µM; 220,000 compounds, 0.41% hits; AID 1443, 2008;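 active means cell killing above 50% in the first pass at 4 µM, then a duplicate retest at 5 µM averaging 50% or more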;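 further: plate controls were cells with TRAIL plus DMSO for no effect and medium-only wells lacking cells for full effect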
HSP90 refold inh – HSP90 inhibitors, primary screen, cell lysate, luminescence; Heat shock protein HSP 90 (rabbit reticulocyte lysate; luciferase refolding); 290,000 compounds, 0.91% hits; inhibition, % at 5.6 µM; AID 1789, 2009; Rabbit reticulocyte lysate, luciferase refolding luminescence, 3 h;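 active means inhibition above the screen-wide mean plus 3 SD, computed separately per campaign, cut at about 16% in these data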;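 further: 0% = DMSO wells and 100% = 60 µM geldanamycin wells; inhibitors lower the luminescence because luciferase stays unfolded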
TROY NFkB inh – inhibitors of TROY-driven NF-kB signaling, primary screen, Q293 LMP1-TROYcd cells, NF-kB luciferase, uHTS; Q293 LMP1-TROYcd NF-kB luciferase reporter, 4 h; inhibition, % at 10 µM; 360,000 compounds, 0.98% hits; AID 1347056, 2019;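 active means compounds whose plate-normalised and pattern-corrected inhibition of the luciferase reporter signal at the single screening dose is 50% or more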
TWEAK-Fn14 inh – inhibitors of TWEAK-Fn14 signaling, primary screen, luciferase reporter cells, uHTS; TWEAK-stimulated Fn14 reporter cells, luciferase luminescence, 8 h; inhibition, % at 10 µM; 360,000 compounds, 2% hits; AID 1159606, 2016; in the data active means inhibition above about 50%
Platelet DG rel – inhibitors of platelet dense granule secretion, primary screen, cell-based, MLPCN, human platelets; human platelet-rich plasma, SFLLRN dense granule ATP release, luminescence; 300,000 compounds, 0.22% hits; AID 1663, 2009; inhibition, %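 (compounds screened at 7.5 µM in platelet-rich plasma)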;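 active means mean replicate score, as percent of positive control, at or above 50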
HSP90 confirm – HSP90 inhibitors, confirmation, cell lysate, luminescence; shares compounds with HSP90 refold inh; rabbit reticulocyte lysate, luciferase refolding luminescence, 3 h; inhibition, % at 5.9 µM; 2,300 compounds, 64% hits; in the data active means inhibition above about 18%;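 further: 0% = vehicle wells and 100% = reference inhibitor wells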
luciferase ctr – firefly luciferase inhibitors, HSP90 counter-screen, confirmation, artefact control for HSP90 inhibitor project, biochemical, luminescence, triplicate | shares compounds with HSP90 refold inh | purified native firefly luciferase | inhibition, % at 5.9 µM | 2,300 compounds, 48% hits | AID 1847, 2009;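 active means inhibition above the mean inhibition of all tested sample wells plus 3 SD, cut at about 10% in these data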;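 further: 0% = DMSO with luciferase and 100% = wells lacking luciferase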
Target sequence (P08659 whole entry, looked up): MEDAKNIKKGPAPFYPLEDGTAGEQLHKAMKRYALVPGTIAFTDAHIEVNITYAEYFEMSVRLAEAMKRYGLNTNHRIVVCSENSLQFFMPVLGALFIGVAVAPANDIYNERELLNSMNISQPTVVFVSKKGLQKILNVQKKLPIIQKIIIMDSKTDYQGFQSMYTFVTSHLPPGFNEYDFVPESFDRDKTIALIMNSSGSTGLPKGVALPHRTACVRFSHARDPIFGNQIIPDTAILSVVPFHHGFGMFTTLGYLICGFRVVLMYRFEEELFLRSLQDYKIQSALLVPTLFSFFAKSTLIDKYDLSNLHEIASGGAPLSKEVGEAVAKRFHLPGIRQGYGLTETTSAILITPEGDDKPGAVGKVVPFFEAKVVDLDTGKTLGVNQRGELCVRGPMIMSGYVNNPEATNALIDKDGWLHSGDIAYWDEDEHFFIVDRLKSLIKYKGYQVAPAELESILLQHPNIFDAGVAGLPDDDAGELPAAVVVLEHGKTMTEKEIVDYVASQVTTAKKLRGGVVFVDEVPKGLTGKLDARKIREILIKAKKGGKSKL
* hit, by the source's call; nt = not tested or not shown. This is a sample that favours compounds with a hit; in the whole collection about 3.5% have one here.

SMILES	TRAIL sens C8	PPC-1+TRAIL kill	HSP90 refold inh	TROY NFkB inh	TWEAK-Fn14 inh	Platelet DG rel	HSP90 confirm	luciferase ctr
Cc1ccc(NC(=O)C2CCN(c3ncnc4c3nc3n4CCCCC3)CC2)nc1	0.0	nt	34.1*	20.9	-3.9	6.1	-10.1	-22.4
COC(=O)c1ccc(N=NNc2cccc(Br)c2)cc1	3.7	4.2	9.9	-35.5	-15.8	nt	nt	nt
Cc1cccc(NC(=O)Nc2nnc([C@@H]3C[C@H](O)[C@@H](CO)O3)s2)c1	10.4	nt	nt	-25.0	-2.3	nt	nt	nt
COc1ccc2c(c1)c(CC(=O)Nc1cccc(S(N)(=O)=O)c1)c(C)n2C(=O)c1ccc(Cl)cc1	-9.5	12.9	4.1	25.5	11.2	28.1	nt	nt
O=C(O)c1cccc(N/N=C/c2ccc(-c3ccccc3)cc2)c1	20.4	23.1	28.0*	-103.9	-14.6	37.0	53.6*	67.3*
NNC(=O)c1cccc(COc2cccc(Br)c2)c1	-9.4	12.1	-1.2	-71.5	-20.5	19.5	nt	nt
Cc1ccc(NC(=S)NC(=O)C2CC2)c(C)c1	-17.4	nt	31.4*	-42.0	-17.0	6.3	-10.1	-17.5
Cc1c(C(=O)O)cccc1-n1c(C)cc(/C=N/Nc2ccc([N+](=O)[O-])cn2)c1C	-17.0	2.4	-2.3	-72.5	-24.3	2.3	nt	nt
CC(=O)N1N=C(N)SC1c1ccc(Cl)c(Cl)c1 (stereo not drawn)	0.6	nt	nt	-2.9	-2.3	nt	nt	nt
COc1ccc(-c2cc3nc(CCl)[nH]c(=O)c3s2)cc1	90.8*	nt	49.8*	-2.0	63.0*	26.7	56.5*	59.3*
O=C(C1CCCN(S(=O)(=O)Cc2ccccc2)C1)N1CCCCC1 (stereo not drawn)	-5.9	18.5	25.4*	18.2	0.9	-21.4	-4.2	-10.0
CC(=O)Nc1cc2nn(-c3ccccc3)nc2cc1C	46.1	nt	20.9*	5.9	49.8	14.6	32.3*	21.1*
Cc1ccc(-c2csc(NC(=O)CN3CCOCC3)n2)cc1C	20.6	nt	5.7	0.3	7.3	2.7	nt	nt
CCc1ccc(-c2nc(CSCC(=O)NCc3ccco3)c(C)o2)cc1	3.1	16.7	19.1*	45.0	65.0*	-0.4	30.8*	-19.8
CC(=O)N(CCN1CCOCC1)Cc1cc2cc3c(cc2nc1Cl)OCO3	-2.0	13.7	23.9*	-8.2	2.3	-5.3	-6.6	-7.5
Cc1[nH]c2ccccc2c1/C=N/Nc1cccc(C(=O)O)c1	0.7	-19.1	54.2*	-44.8	-28.6	-5.2	54.1*	41.0*
CN1C(=O)[C@H]2[C@@H](c3ccc(C(F)(F)F)cc3)N[C@]3(CCCN(Cc4cccn4C)C3=O)[C@H]2C1=O	5.4	nt	nt	-9.1	11.7	nt	nt	nt
O=C(CN1C(=O)CCC1=O)NNc1ccc2ccccc2c1	20.5	42.7	25.6*	66.9*	70.3*	-7.8	12.6	-13.0
CN(C(=O)CSc1nc(-c2ccccc2)cn1N)C(c1ccccc1)c1ccccc1	5.4	-2.9	17.8*	0.8	-1.6	-18.1	-1.1	-6.5
CCc1ccccc1N(CC(=O)N1CCCC1)S(C)(=O)=O	1.7	nt	22.2*	-0.4	3.5	-12.1	-2.9	-2.0
COc1ccc(NC(=O)C2CCOC(C)(C)C2)cc1 (stereo not drawn)	-8.5	-6.0	1.9	8.6	-3.3	7.5	nt	nt
C[n+]1c(/C=C/c2ccc3c(c2)OCO3)ccc2ccccc21	-0.8	nt	32.2*	80.7*	82.4*	2.5	53.7*	55.2*
CN(c1ccc(O)cc1)c1nc(-c2cccs2)cs1	9.1	nt	0.5	-17.9	0.8	0.2	nt	nt
COc1ccc(C#Cc2ccc3c(=O)c4ccccc4n(C)c3c2)cc1	nt	nt	-2.6	nt	nt	2.5	nt	nt
COc1cc(/C=N/NS(=O)(=O)c2ccc3ccccc3c2)ccc1OCc1ccc(C(=O)O)cc1	9.6	4.2	50.6*	-35.4	-37.7	7.2	-6.1	-12.9
SMILES	TRAIL sens C8	PPC-1+TRAIL kill	HSP90 refold inh	TROY NFkB inh	TWEAK-Fn14 inh	Platelet DG rel	HSP90 confirm	luciferase ctr
COc1cccc(C2Nc3ccccc3NC3=C2C(=O)CC(C)(C)C3)c1 (stereo not drawn)	-17.2	nt	22.7*	18.9	-4.5	9.3	-1.2	-4.4
Cc1cccc(NCc2cc(Cl)cc(Cl)c2O)n1	-0.6	37.3	17.5*	5.5	10.1	0.3	-2.3	-3.6
COc1ccccc1-c1cnc(C(O)c2cc(Cl)cc(Cl)c2)[nH]1 (stereo not drawn)	12.1	nt	nt	9.5	0.0	nt	nt	nt
CC(=O)NC(Cc1cccc(F)c1)C(=O)NC1CCN(C(=O)Nc2ccc(C)cc2)CC1 (stereo not drawn)	-1.5	nt	-1.7	6.3	1.2	-9.4	nt	nt
Cc1ccc(S(=O)(=O)N(C)CC(=O)N2CCN(Cc3ccccc3)CC2)cc1	-7.6	nt	-3.3	-54.0	2.9	-19.3	nt	nt
Cc1nc(N)sc1-c1csc(N(C)c2ccc(O)cc2)n1	-5.8	8.9	27.3*	-6.3	9.9	2.1	-10.5	-21.4
CC1(C)CC2CC(C)(CN2C(=O)c2ccccc2)C1 (stereo not drawn)	2.9	-8.3	-0.8	8.2	-2.7	-4.4	nt	nt
CC1=C(C(=O)NCc2ccc3c(c2)OCO3)C2(CCC(C)CC2)OC1=O (stereo not drawn)	-3.3	-1.5	57.5*	-5.1	-7.5	-3.4	-6.7	-10.2
COCCCN1C(=O)C(CC(=O)NC2CCCCC2)CC(C(=O)N2CCCCCC2)=C1C (stereo not drawn)	-17.6	nt	nt	18.1	11.6	nt	nt	nt
COc1cccc(N2CCN(C(=O)C3CCCN(c4ncnc5c4nc4n5CCCCC4)C3)CC2)c1 (stereo not drawn)	7.1	nt	-5.8	12.4	12.1	14.0	nt	nt
Cc1nnc(N/N=C/c2ccc(-c3ccccc3F)o2)n1N	4.2	1.7	64.6*	-65.6	-20.9	4.1	18.1*	-11.0
CCc1nnc(N/N=C/c2ccc(-c3ccc([N+](=O)[O-])cc3)o2)n1N	-5.2	31.7	35.9*	-2.8	-23.5	1.7	-3.2	-5.7
O=C(/C=C/Nc1ccc(Br)cc1F)c1ccccc1	93.9*	79.9*	23.3*	76.0*	86.2*	50.5*	83.8*	77.8*
Cc1cccc(OCCCC(=O)Nc2ccc(S(=O)(=O)Nc3ncccn3)cc2)c1C	0.0	nt	25.1*	14.3	7.2	7.9	0.7	-5.3
O=C(N/C(=C/c1ccc(Cl)cc1)C(=O)N1CCCC1)c1ccccc1	4.8	16.5	9.8	11.2	-7.6	-2.2	nt	nt
